The record followed here is paper PMC4336329 (PLoS ONE, 2015).

The whole screen tested about 310,000 compounds, of which about 14,000 (4.5%) showed an effect of 50% or more. Effects have a minus sign here. The full list was thinned out, with strong results kept by preference.
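Further: peak tail current of the secondary pulse compared with the same well before compound.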

Sequence of human ether-à-go-go-related gene (hERG) potassium channel (Q12809 whole entry, looked up): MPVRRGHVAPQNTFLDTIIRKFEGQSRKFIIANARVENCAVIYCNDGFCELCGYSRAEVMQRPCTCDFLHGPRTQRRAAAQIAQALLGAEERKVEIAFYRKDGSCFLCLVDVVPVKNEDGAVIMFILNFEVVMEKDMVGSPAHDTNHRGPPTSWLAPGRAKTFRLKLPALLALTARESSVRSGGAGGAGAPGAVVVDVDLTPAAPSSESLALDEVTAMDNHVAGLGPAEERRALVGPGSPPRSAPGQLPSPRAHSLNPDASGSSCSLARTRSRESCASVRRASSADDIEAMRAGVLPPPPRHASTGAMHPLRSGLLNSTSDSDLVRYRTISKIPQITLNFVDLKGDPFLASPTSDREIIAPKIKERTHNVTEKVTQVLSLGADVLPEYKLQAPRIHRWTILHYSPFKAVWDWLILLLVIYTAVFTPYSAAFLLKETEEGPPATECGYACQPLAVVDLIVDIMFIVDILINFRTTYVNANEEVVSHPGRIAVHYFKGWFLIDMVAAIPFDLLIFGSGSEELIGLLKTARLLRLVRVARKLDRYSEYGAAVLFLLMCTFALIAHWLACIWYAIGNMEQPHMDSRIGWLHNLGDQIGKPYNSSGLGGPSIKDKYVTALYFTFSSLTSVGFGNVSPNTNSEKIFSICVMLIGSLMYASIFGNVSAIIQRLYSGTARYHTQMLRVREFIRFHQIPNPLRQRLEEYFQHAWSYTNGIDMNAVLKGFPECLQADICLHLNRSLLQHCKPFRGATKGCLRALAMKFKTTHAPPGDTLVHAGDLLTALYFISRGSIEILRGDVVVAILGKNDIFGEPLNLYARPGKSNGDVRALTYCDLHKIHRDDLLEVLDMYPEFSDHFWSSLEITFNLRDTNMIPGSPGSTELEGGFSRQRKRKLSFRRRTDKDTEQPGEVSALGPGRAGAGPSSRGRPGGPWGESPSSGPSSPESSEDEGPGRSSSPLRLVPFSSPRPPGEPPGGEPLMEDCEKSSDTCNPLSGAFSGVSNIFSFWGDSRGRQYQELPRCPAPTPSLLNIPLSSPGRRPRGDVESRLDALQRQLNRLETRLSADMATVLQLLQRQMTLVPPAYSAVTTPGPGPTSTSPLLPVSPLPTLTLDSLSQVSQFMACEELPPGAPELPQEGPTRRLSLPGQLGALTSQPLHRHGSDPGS

The assay addresses human ether-à-go-go-related gene (hERG) potassium channel (human, UniProt Q12809). As to the kind of experiment: primary screen, population patch clamp on CHO cells stably expressing hERG; higher = less effect of the substance.
As to `O=C(COC(=O)c1ccc(O)cc1)Nc1cc(C(F)(F)F)ccc1N1CCOCC1`, the “hERG current change (%, negative = inhibition) at 10uM” value is on record as -25%.
Turning to `Br.CCn1c2c(c(=N)c3ccccc31)CCC2`, the “hERG current change (%, negative = inhibition) at 10uM” value is 5.12%.
The same measure for `Cc1cccnc1NC(=O)c1cccc(S(=O)(=O)N2CCN(c3ccc(F)cc3)CC2)c1`: -35.1%; for `C=CCN(CC(O)c1cccc([N+](=O)[O-])c1)C(C)CCc1ccccc1.Cl` (centres unmarked): -36.4%.
Consider `COc1cccc(CN2CCN(CC(=O)Nc3ccccc3Cl)CC2)c1`, for which the “hERG current change (%, negative = inhibition) at 10uM” value is on record as -72%.
On to `O=C(O)c1cccnc1SCc1ccccc1`, for which the “hERG current change (%, negative = inhibition) at 10uM” value is -1.22%.
In the case of `N/C(=N\OC(=O)c1cc(Br)ccc1Cl)c1ccccn1`, the “hERG current change (%, negative = inhibition) at 10uM” value is reported as 13.1%.
Take `Nc1c(C(=O)CSc2nnc(Nc3ccc(F)cc3)s2)c(=O)[nH]c(=O)n1C1CC1`: the “hERG current change (%, negative = inhibition) at 10uM” value is reported as 0.202%.
For `C=CCOC(=O)C1=C[C@@H](c2cn(C(C)=O)c3ccccc23)C[C@@H](OCc2ccc(CO)cc2)O1`, the “hERG current change (%, negative = inhibition) at 10uM” value is -93.5%.
The figure for `CC(Sc1nnnn1-c1ccccc1)C(=O)Nc1ccc(Cl)cn1` (centres unmarked) is -54.2%.
With `Cl.O=C(CN1C2=NCCN2c2ccccc21)N1CCOCC1`, the “hERG current change (%, negative = inhibition) at 10uM” value is 9.79%.
Regarding `O=C(O)c1cc(-c2ccccc2)n(-c2ccc(Cl)cc2Cl)n1`, the “hERG current change (%, negative = inhibition) at 10uM” value was determined as 21.5%.
For `CCCCN1C(=O)C(NC(=O)C2CC2)(C(F)(F)F)C2=C1CC(C)(C)CC2=O` (centres unmarked), the “hERG current change (%, negative = inhibition) at 10uM” value was 10.9%.
Take `Cc1ccc(S(=O)(=O)CCC(=O)OCC(=O)c2c(N)n(CC(C)C)c(=O)n(C)c2=O)cc1`: the “hERG current change (%, negative = inhibition) at 10uM” value is reported as -27.9%.
The same measure for `CC1CCCCN1C(=O)COC(=O)c1cccc(NS(=O)(=O)c2ccccc2)c1` (centres unmarked): 0.629%.
Take `Cc1oc(-c2ccc(Cl)cc2)nc1CN1CCC(C(=O)NCCCN2CCOCC2)CC1`: the “hERG current change (%, negative = inhibition) at 10uM” value was -26.5%.
For the compound `O=C(NC(Cc1c[nH]c2ccccc12)C(=O)N/N=C/c1ccc(Br)cc1)c1cccs1` (centres unmarked), the “hERG current change (%, negative = inhibition) at 10uM” value is reported as 8.02%.
With `COc1cccc(-c2cccc(NC(=O)C3CCN(C4CCOCC4)CC3)c2)c1`, the “hERG current change (%, negative = inhibition) at 10uM” value came to -42%.
As to `Cc1ccc(S(=O)(=O)N(C)c2ccc(OCC(=O)NCC3(N(C)C)CCCCC3)cc2)cc1`, the “hERG current change (%, negative = inhibition) at 10uM” value was -73.5%.
With `COc1cc(CNCCSc2nnnn2C)cc(Br)c1OCc1ccc(F)cc1.Cl`, the “hERG current change (%, negative = inhibition) at 10uM” value is -43.9%.
Regarding `Cc1ccc(OCc2cc(C(=O)N3CCCCCCC3)no2)cc1C`, the “hERG current change (%, negative = inhibition) at 10uM” value is 3.22%.
As to `N#Cc1nc(-c2ccco2)oc1N1CCN(c2cccc(Cl)c2)CC1`, the “hERG current change (%, negative = inhibition) at 10uM” value was -16.1%.
On to `O=[N+]([O-])c1ccccc1S(=O)(=O)Nc1ccc(S(=O)(=O)N2CCOCC2)cc1`, for which the “hERG current change (%, negative = inhibition) at 10uM” value was 14.7%.
`COc1ccc(CNC(=O)c2n[nH]c3ccccc23)cc1OC`: the “hERG current change (%, negative = inhibition) at 10uM” value is recorded as 11.6%.
Consider `CCOc1ccc(C(=O)C[n+]2ccc(C(=O)NCCO)cc2)cc1.[Br-]`, for which the “hERG current change (%, negative = inhibition) at 10uM” value was found to be 18.3%.
As to `Cc1cccc(CCN2C(Nc3ccccc3)=NC[C@@H]2CC(C)C)c1`, the “hERG current change (%, negative = inhibition) at 10uM” value is on record as -67.5%.
As for `Cc1cc(/C=C2/SC(=O)N(CC(=O)N3CCCC3)C2=O)c(C)n1C`, the “hERG current change (%, negative = inhibition) at 10uM” value is reported as -5.16%.
In the case of `CCOc1ccc(CNc2nc3ccccc3n2C)cc1`, the “hERG current change (%, negative = inhibition) at 10uM” value was -31.4%.
The same measure for `CCC1(C)Cc2ccccc2-c2nc(NCCCO)n(-c3ccccc3)c(=O)c21` (centres unmarked): -48.6%; for `O=C(c1ccc(Cl)cc1)C1CCCN(Cc2cnn(-c3ccccc3)c2)C1` (centres unmarked): -74.6%; for `CCOC(=O)COn1c(=O)c(-c2ccc(OC)c(OC)c2)[n+]([O-])c2ccccc21`: -11.9%.
The same measure for `Cc1ccc(S(=O)(=O)/C(C#N)=C/c2c(N3CCC(C(N)=O)CC3)nc3ccccn3c2=O)cc1`: -55.3%.
The figure for `CCn1nnnc1-c1ccc(OC)c(S(=O)(=O)Nc2ccc(C)c(C)c2)c1` is -2.9%.
Regarding `COc1ccc(NC(=O)[C@@H]2CC=C[C@@H]3CCN(Cc4ccccc4)C(=O)[C@@H]32)cc1`, the “hERG current change (%, negative = inhibition) at 10uM” value turned out to be -8.12%.
Turning to `COc1cccc(-c2cccc(NC(=O)C3CCN(C4CCC4)CC3)c2)c1`, the “hERG current change (%, negative = inhibition) at 10uM” value is -51.7%.
The figure for `CCc1noc(C)c1C(=O)OCC(=O)NCc1ccccc1` is 2.29%; for `Nc1nccc(-c2ccc(-n3cnc4ccccc43)cc2)n1` it is -25.3%.
The same measure for `O=C(Cn1cc2c(n1)CCCCC2)NCc1ccccn1`: -2.69%; for `Cc1ccc(C)c(NC(=O)c2cccc(Oc3ccc([N+](=O)[O-])cc3Cl)c2)c1`: -4.21%.
For the compound `O=C(Nc1cc2c3c(c1)CC(=O)N3CCC2)c1ccccc1F`, the “hERG current change (%, negative = inhibition) at 10uM” value turned out to be 0.297%.
Turning to `Cc1ccc(C)c(NS(=O)(=O)c2cc(C(=O)N3CCc4ccccc4C3)ccc2Cl)c1`, the “hERG current change (%, negative = inhibition) at 10uM” value is given as 8.24%.
For the compound `Nc1nc2ccccc2n1CCOc1ccc(F)cc1`, the “hERG current change (%, negative = inhibition) at 10uM” value is recorded as -67.9%.
The same measure for `CCN1C(=O)/C(=C/N(C)c2ccccc2)OC1=S`: -8.25%; for `CCn1c(CNC(=O)c2cccc(C)c2)nnc1SCC(=O)Nc1nnc(C)s1`: 15.4%.
With `Cc1ccc(-c2nnc3n2N=C(c2ccccc2)CS3)cc1`, the “hERG current change (%, negative = inhibition) at 10uM” value stood at 3.15%.
The same measure for `Cc1c(NC(=S)NC(NC(=O)C(C)C)C(Cl)(Cl)Cl)c(=O)n(-c2ccccc2)n1C` (centres unmarked): -1.45%; for `CC1(C)N(OCc2ccccc2)C(=O)C(=O)N(OCc2ccccc2)C1(C)C`: -6.11%.
The same measure for `CCN(CC)c1ccc(/C=C2/C(=O)ON=C2C)cc1`: -20.9%; for `O=C(COc1ccc(Br)cc1)N1CCOCC1`: -0.627%; for `Cc1ccc2c(c1)c1nnc(SCC(=O)N3CCN(c4ccc(F)cc4)CC3)nc1n2CC(=O)O`: -63.1%.
The figure for `O=C(COC(=O)c1cccc(F)c1)NC1CC1` is 41.8%; for `C#CCOCCOCCOCCNc1nc(N2CCN(C(=O)[C@H](CCCCN)n3cc(C(N)[C@H](C)CC)nn3)CC2)nc(N2CCN(C(=O)[C@H](CCC(=O)O)n3cc(C(N)[C@H](C)CC)nn3)CC2)n1.Cl` (some centres unmarked) it is 13.5%.
Take `O=C(NCc1nnc(SCC(=O)N2CCCC2)o1)c1ccc(F)cc1`: the “hERG current change (%, negative = inhibition) at 10uM” value came out at 14.3%.
Turning to `CCCCN(C)C(=O)c1ccc(S(=O)(=O)N2CCOCC2)cc1`, the “hERG current change (%, negative = inhibition) at 10uM” value is given as 17.3%.
For the compound `Oc1cccc(-n2nnnc2SCc2ccccc2F)c1`, the “hERG current change (%, negative = inhibition) at 10uM” value is recorded as 7.33%.
For the compound `O=C(CC(C(=O)O)c1ccc(Cl)cc1Cl)c1ccc(Cl)cc1` (centres unmarked), the “hERG current change (%, negative = inhibition) at 10uM” value was found to be 11.4%.
